Compound activity from PubChem.
This is a sample that favours compounds with a hit; in the whole collection about 7.9% have one here.
MCF10A rereplic: A quantitative high throughput screen for small molecules that induce DNA re-replication in MCF 10a normal breast cells; MCF 10A DNA re-replication, Hoechst nuclear intensity, 48 h; Potency, µM (top dose mostly 46.1 µM), inactives show at the top dose activity, positive = re-replication, most hits filed as activators; hit rate 2.9% among 350,000; note: % of control where 0% means no effect; nearly all actives have a fitted effect of over 50% in size
HT1080 IDH1KD tx: qHTS for induction of synthetic lethality in tumor cells producing 2HG: qHTS for the HT-1080-IDH1KD cell line; HT-1080 IDH1 knockdown viability, ATP luminescence, 48 h; Potency, µM (highest dose often 46.1 µM), for the others: top-dose activity, negative = toxicity, actives largely listed as cytotoxic; hit rate 2% among 360,000; AID 686971, 2013;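 note: 0% = DMSO wells and -100% = cell-free medium wells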
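Viability of IDH1-knockdown HT-1080 fibrosarcoma cells was assessed by CellTiter-Glo after 48 h at 37 °C with titrated compound; concentration-effect curves were classified by fit quality and response size.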
KB-V1 MDR tox: qHTS assay for MDR1-selective chemotherapeutics: Primary screen using the drug-selected MDR subline cells KB-V1; Potency, µM (titrated, usually from 46.1 µM), most hits filed as cytotoxic; hit rate 3.4% among 400,000; KB-V1 MDR cells viability, CellTiter-Glo, 72 h; AID 1347076, 2019; note: % is set by controls: 0 for no effect and ±100 for the full control effect; nearly all actives have a fitted effect of over 60% in size
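KB-V1 MDR subline cells in DMEM (phenol-red free, 10% FBS) exposed to compounds in qHTS concentration series for 72 h at 37 degrees C. Viability read by CellTiter-Glo luminescence; concentration-effect curves fitted after normalization and correction.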
HT1080-NT tox: qHTS for induction of synthetic lethality in tumor cells producing 2HG: qHTS for the HT-1080-NT fibrosarcoma cell line | HT-1080-NT fibrosarcoma viability, CellTiter-Glo ATP luminescence, 48 h | Potency, µM (highest dose often 46.1 µM), without a hit: top-dose activity, negative = less viability, hits mostly cytotoxic | hit rate 1.6% among 360,000 | AID 686970, 2013;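 note: NT is the 2HG producing partner of a matched IDH1 knockdown line; 0% = DMSO-treated cells and -100% = media-only wells without cells; nearly all actives have a fitted effect of over 55% in size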
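Toxicity toward the 2HG-producing NT line was scored as %Activity, normalised to DMSO and no-cell wells, from CellTiter-Glo luminescence after 48 hours' treatment.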
SW480 rereplic: A quantitative high throughput screen for small molecules that induce DNA re-replication in SW480 colon adenocarcinoma cells. SW480 DNA re-replication, Hoechst DNA content imaging, 48 h. Potency, µM (highest dose often 46.1 µM), for inactives: at the highest dose re-replication activation, usual class: activators. hit rate 1.8% among 340,000; note: % of control where 0% means no effect; nearly all actives have a fitted effect of over 55% in size
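First, 250 cells per well were seeded. Next, compound or vehicle (23 nL) was pinned in, plates sat 48 hr at 37 C. Finally Hoechst was added for 40 min before fluorescence scanning.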
KB-3-1 tox: qHTS assay for MDR1-selective chemotherapeutics: Primary screen using the parental adenocarcinoma cell KB-3-1; hit rate 1.4% among 400,000; Potency, µM (highest dose often 46.1 µM), usual class: cytotoxic; KB-3-1 viability, CellTiter-Glo ATP luminescence, 72 h; note: % is set by controls: 0 for no effect and ±100 for the full control effect; nearly all actives have a fitted effect of over 60% in size
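Parental KB-3-1 adenocarcinoma cells in phenol-red-free DMEM with 10% FBS were pin-treated with compounds at several concentrations, incubated 72 h at 37 °C, and viability read by CellTiter-Glo luminescence; concentration-effect curves were fitted after normalization.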
* hit, by the source's call; i = inactive; ? = inconclusive; nt = no result given; ! = not active in a repeat; [ ] = another dose, or the depositor's remark. Calls come from the whole dose curve; as a rule, active = well fitted curve in the direction sought with a large enough effect; inconclusive = small, poorly fitted or top-dose-only effect, or another doubt; inactive = no such curve, though single readings can be large; an effect the other way counts as inactive or inconclusive. Potency is the fitted concentration of half-maximal effect.

SMILES	MCF10A rereplic	HT1080 IDH1KD tx	KB-V1 MDR tox	HT1080-NT tox	SW480 rereplic	KB-3-1 tox
COC1=C(C)C(=O)c2c(c(COC(N)=O)c3n2C[C@@H]2[C@@H]3N2C)C1=O (some centres undefined)	nt	nt	?	nt	nt	i
CC1(C)[C@@H](C=C(Cl)Cl)[C@@H]1C(=O)OCc1c(F)c(F)cc(F)c1F	2%	nt	nt	nt	0%	nt
COc1cccc2c1C(=O)c1c(O)c3c(c(O)c1C2=O)CC(O)(C(C)=NO)CC3OC1CC(N)C(O)C(C)O1 (centres undefined)	-17%	10µM*	i	?	-3%	?
C=CCn1c(O)c(C(C)=NCc2cc(OC)cc(OC)c2)c(=O)[nH]c1=O	?	5.8µM*	3.3µM*	3.7µM*	5%	5.2µM*
CC(=O)Nc1cnc(-c2ccccc2O)cn1	nt	-11%	i	?	nt	i
N#CSCC(=O)N1c2ccccc2CCc2ccccc21	?	23µM*	23µM*	?	?	?
C=CC[C@@H](CC(=O)N(CCO)Cc1ccccc1)C(=O)NC[C@H](OC(=O)[C@@H](CC=C)CC(=O)OC(C)(C)C)c1ccccc1	41%	-25%	i	-17%	-2%	?
C[C@H]1O[C@@H](O[C@H]2[C@@H](O)C[C@H](O[C@H]3[C@@H](O)C[C@H](O[C@H]4CC[C@@]5(C)[C@H](CC[C@@H]6[C@@H]5CC[C@]5(C)[C@@H](C7=CC(=O)OC7)CC[C@]65O)C4)O[C@@H]3C)O[C@@H]2C)C[C@H](O)[C@@H]1O	0.065µM*	0.15µM*	0.18µM*	0.21µM*	0.21µM*	?
Cc1nn(-c2nccs2)c2c1C(=O)CC(C)(C)C2Br (centres undefined)	?	-29%	i	-16%	?	i
Cc1ccc(-n2c(O)c(/C=C3/C(c4ccccc4)=Nc4ccccc43)c(=O)[nH]c2=O)cc1	5.2µM*	?	?	7.3µM*	3.7µM*	3.7µM*
O=C(O)CCCc1ccc(N(CCCl)CCCl)cc1	?	1%	i	-7%	?	i
COc1cc(CN2CC3CC(C2)c2cccc(=O)n2C3)cc(OC)c1OC (centres undefined)	26µM*	0%	i	3%	1%	i
CC(C)CC(CN)CC(=O)O (centres undefined)	5%	nt	nt	nt	3%	nt
COC(=O)C1=C(c2cccc(OCc3ccccc3)c2)C[C@@H]2CC[C@H]1N2C(=O)NCc1ccc2[nH]ccc2c1	5.2µM*	-11%	i	-5%	-2%	?
CC[C@]1(c2cccc(O)c2)CCCCN(C)C1	-9%[20.6 µM]	nt	nt	nt	-2%[20.6 µM]	nt
Cc1cccc(-n2c(O)c(/C=C3/C(c4ccccc4)=Nc4ccccc43)c(=O)[nH]c2=O)c1	3.7µM*	5.8µM*	?	16µM*	3.7µM*	5.2µM*
CN(C)CCOc1ccc(/C(=C(/CCCl)c2ccccc2)c2ccccc2)cc1	4.6µM*	?	?	7%	-102%	i
CCOC(=O)[C@]12Cc3c(cc(OC)c(OC)c3OC)[C@H]1N(C(C)C)C(=O)c1cc(OC)ccc12	nt	18µM*	2.6µM*	15µM*	nt	4.1µM*
COc1ccc(CCNC(=O)c2c(N)n(CCN3CCOCC3)c3nc4ccccc4nc23)cc1	?	5%	?	-1%	16µM*	?
CN(C)c1ccc(N=O)cc1	nt	nt	?	nt	nt	i
CCOC(=O)C1(CCCc2ccccc2)CCN(C2CCCC2)CC1	?	-27%	i	-18%	16µM*	?
Cc1c(C)n(O)c2ccc3nonc3c12	21µM*	-5%	i	-5%	?	i
COc1cc(C(=O)OCc2cc(=O)c(O)co2)ccc1OC(F)F	-2%	-21%	i	?	-7%	i
Oc1ccc2c3c1OC1c4oc5ccccc5c4C[C@@]4(O)[C@@H](C2)N(CC2CC2)CC[C@]314 (some centres undefined)	4%	?	?	?	0.92µM*	i
O=C(CCC1CCCN(Cc2cccc3c2OCO3)C1)NCc1ccc(F)c(F)c1 (centres undefined)	-13%	-10%	i	2%	-76%	i
SMILES	MCF10A rereplic	HT1080 IDH1KD tx	KB-V1 MDR tox	HT1080-NT tox	SW480 rereplic	KB-3-1 tox
O=C(CN1CCOCC1)c1cccc([N+](=O)[O-])c1	nt	nt	i	nt	nt	?
COc1ccc(CC(N)c2csc(NC(=O)Nc3ccccc3Oc3ccccc3)n2)cc1 (centres undefined)	nt	?	i	15µM*	nt	i
O=C(CCN1CC2CCC(CC2)C1)c1cccs1	10µM*	?	i	20%	?	i
CCOC(=O)c1ccc(-[n+]2c(-c3ccccc3)cc(-c3ccccc3)cc2-c2ccccc2)cc1	?	23µM*	i	18µM*	?	i
CCCCn1c(O)c(C(C)=NCc2ccc(F)cc2)c(=O)[nH]c1=O	0%	-11%	i	-1%	-2%	i
O=C(Nc1ccc2c(c1)OCCO2)c1cccn(Cc2cccc([N+](=O)[O-])c2)c1=O	nt	nt	i	nt	nt	i
CCOc1ccc2nc(N(CCN(CC)CC)C(=O)c3ccc([N+](=O)[O-])cc3)sc2c1	?	-6%	i	-9%	?	i
S=C=Nc1ccccn1	12%	12%	i	25%	-7%	i
Cc1nn(Cc2ccccc2Cl)c(C)c1C(=O)NC1CCCc2ccccc21 (centres undefined)	?	2%	i	0%	23%	i
O=C(COc1ccc(S(=O)(=O)N2CCOCC2)cc1)N1CCN(Cc2ccc3c(c2)OCO3)CC1	22%	-20%	16µM*	-17%	-14%	i
Cc1onc(-c2ccccc2Cl)c1C(=O)OCC(=O)c1ccc2c(c1)OCCO2	?	-20%	?	-18%	-9%	i
Cc1ccc2c(c1)C1CN(C)CCC1N2C(=O)Nc1ccc(Cl)cc1 (centres undefined)	7%	?	?	?	26%	i
Cc1nn(Cc2ccccc2)c(Cl)c1C(=O)OC(C)C(=O)Nc1ccc(F)cc1Cl (centres undefined)	21µM*	3%	3.3µM*	12%	7%	i
CCC(C)C1NC(=O)C2CCCN2C(=O)C(CC(C)C)OC(=O)CCNC(=O)C(C)N(C)C(=O)C(C(C)C)N(C)C1=O (centres undefined)	?	23µM*	i	18µM*	12µM*	4.6µM*
